Holding throughout (assay): DAPPL (digital affinity profiling via proximity ligation, sequencing); 10 mM Tris-HCl pH 7.5, 50 mM NaCl, 1 mM DTT, 4% glycerol, room temperature, 30 min; GST-TFs on glutathione beads, 16-mer random dsDNA library, 0.1% formaldehyde crosslink after washing; high values mean tight binding
The target in experiment [1] is T1, FEV (Homo sapiens, UniProt Q99581 1-238).
T1 sequence: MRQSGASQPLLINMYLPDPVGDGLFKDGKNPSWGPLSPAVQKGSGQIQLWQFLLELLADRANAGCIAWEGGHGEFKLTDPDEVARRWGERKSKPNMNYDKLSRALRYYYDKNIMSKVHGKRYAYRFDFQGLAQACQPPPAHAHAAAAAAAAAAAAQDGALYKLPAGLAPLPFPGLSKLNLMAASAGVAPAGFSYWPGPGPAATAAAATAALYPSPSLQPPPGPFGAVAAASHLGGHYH
The conditions noted are these: protein: recombinant; tags: N-terminal GST; dsDNA, one strand shown. The gist of the method: (§1)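 Binding signal is defined as a hexamer's read frequency for one factor over its frequency for the tag-only sample. To obtain reads, GST-fused human transcription factors were expressed in yeast, captured on glutathione beads, barcoded with DNA and pooled with that sample. Pools met 200 nmole of a 16-mer random double-stranded DNA library in Tris/NaCl/DTT/glycerol buffer for 30 min at room temperature before washing, 0.1% formaldehyde crosslinking, proximity ligation (BsaI/T4 ligase, 1 h, 37 °C), PCR and Illumina NextSeq500 sequencing.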

The target of experiment [2] is ETV5 (Homo sapiens, UniProt P41161 1-510). The conditions noted are these: protein: recombinant; tags: N-terminal GST; dsDNA, one strand shown. The method in brief: as §1
Sequence of ETV5 (P41161 whole entry): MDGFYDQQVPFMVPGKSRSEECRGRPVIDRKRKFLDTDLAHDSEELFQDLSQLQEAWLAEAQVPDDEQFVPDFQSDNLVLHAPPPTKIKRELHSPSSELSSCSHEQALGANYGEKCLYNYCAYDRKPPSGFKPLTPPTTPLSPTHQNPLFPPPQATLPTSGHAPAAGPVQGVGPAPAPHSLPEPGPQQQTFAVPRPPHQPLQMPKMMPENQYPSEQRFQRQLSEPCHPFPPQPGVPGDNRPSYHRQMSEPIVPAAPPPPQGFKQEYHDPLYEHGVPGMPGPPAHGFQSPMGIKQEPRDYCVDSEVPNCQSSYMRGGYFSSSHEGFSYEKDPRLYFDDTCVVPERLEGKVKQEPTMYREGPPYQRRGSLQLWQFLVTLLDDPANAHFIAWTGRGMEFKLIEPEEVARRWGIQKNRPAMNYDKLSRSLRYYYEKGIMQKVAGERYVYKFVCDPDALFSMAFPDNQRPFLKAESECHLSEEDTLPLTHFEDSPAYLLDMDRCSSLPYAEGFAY
In experiment [3] the target is HSF1 (Homo sapiens, UniProt Q00613 1-529). Particulars: protein: recombinant; tags: N-terminal GST; chain copies: 3; dsDNA, one strand shown. The gist of the method:
as §1

The target of experiment [4] is T2, SPIC (Homo sapiens, UniProt Q8N5J4 1-248).
T2 sequence: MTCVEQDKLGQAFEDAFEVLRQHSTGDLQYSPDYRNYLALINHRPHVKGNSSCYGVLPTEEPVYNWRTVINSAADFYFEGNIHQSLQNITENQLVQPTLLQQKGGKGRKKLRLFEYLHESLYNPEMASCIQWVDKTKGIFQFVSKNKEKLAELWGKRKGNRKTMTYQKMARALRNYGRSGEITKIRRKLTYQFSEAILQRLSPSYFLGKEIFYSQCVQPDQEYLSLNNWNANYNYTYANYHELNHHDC
The conditions noted are these: protein: recombinant; tags: N-terminal GST; dsDNA, one strand shown. The gist of the method:
as §1

For experiment [5], the target named is ELF4 (Homo sapiens, UniProt Q99607 1-663). The conditions noted are these: protein: recombinant; tags: N-terminal GST; dsDNA, one strand shown. The method in brief: as §1
Sequence of ELF4 (Q99607 whole entry): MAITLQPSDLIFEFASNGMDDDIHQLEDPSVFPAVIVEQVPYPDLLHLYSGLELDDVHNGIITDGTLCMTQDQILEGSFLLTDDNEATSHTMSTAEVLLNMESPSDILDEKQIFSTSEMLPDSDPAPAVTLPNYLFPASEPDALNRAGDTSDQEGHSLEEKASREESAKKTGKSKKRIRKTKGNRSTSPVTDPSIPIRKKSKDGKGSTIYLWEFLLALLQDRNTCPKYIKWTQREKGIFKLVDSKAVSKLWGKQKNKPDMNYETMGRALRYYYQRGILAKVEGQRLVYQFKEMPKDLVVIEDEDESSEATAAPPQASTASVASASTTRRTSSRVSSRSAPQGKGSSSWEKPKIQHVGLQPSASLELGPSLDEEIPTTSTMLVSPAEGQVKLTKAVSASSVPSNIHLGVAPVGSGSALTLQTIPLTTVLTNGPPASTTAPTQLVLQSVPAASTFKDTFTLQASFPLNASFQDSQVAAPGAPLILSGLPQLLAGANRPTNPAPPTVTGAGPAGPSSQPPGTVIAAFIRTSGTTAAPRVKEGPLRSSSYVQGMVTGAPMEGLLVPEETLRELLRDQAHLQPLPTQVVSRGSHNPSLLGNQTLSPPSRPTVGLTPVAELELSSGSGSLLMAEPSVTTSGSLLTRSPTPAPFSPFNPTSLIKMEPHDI
The target of experiment [6] is T3, ELK4 (Homo sapiens, UniProt P28324-2 1-405).
T3 sequence: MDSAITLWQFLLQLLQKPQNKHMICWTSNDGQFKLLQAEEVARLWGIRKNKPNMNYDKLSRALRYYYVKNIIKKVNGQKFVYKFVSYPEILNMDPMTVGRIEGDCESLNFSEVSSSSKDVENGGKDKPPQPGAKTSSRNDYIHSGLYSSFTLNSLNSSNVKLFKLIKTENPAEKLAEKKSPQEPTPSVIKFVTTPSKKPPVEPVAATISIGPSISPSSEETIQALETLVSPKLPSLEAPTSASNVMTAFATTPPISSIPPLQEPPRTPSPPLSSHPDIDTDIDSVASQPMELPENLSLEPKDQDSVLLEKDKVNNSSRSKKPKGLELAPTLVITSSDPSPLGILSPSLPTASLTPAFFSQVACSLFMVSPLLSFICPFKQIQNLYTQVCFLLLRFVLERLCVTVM
The conditions noted are these: protein: recombinant; tags: N-terminal GST; dsDNA, one strand shown. The gist of the method:
as §1

In experiment [7] the target is T4, ETV2 (Homo sapiens, UniProt O00321 1-342).
T4 sequence: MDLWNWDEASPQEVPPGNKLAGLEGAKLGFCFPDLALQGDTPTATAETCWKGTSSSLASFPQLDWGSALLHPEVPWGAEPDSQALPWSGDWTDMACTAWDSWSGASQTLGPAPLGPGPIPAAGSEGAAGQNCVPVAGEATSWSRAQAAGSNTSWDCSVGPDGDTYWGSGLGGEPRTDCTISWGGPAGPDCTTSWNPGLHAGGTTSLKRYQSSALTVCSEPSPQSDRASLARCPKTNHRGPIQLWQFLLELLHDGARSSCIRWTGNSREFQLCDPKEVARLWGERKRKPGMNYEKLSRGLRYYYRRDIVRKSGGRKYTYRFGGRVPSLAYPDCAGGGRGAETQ
Particulars: protein: recombinant; tags: N-terminal GST; dsDNA, one strand shown. The method in brief: as §1

In experiment [8] the target is T5, ELF3 (Homo sapiens, UniProt P78545 1-371).
T5 sequence: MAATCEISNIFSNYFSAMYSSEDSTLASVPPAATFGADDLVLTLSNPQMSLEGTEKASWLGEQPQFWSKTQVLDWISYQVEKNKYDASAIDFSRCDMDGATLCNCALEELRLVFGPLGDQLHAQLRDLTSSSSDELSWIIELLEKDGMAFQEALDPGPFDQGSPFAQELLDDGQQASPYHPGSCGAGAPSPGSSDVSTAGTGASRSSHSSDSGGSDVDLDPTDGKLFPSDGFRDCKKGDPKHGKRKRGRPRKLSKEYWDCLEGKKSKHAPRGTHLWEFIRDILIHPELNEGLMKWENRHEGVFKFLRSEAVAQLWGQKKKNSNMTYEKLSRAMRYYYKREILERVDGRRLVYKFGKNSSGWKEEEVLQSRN
The conditions noted are these: protein: recombinant; tags: N-terminal GST; dsDNA, one strand shown. The gist of the method: as §1

The target in experiment [9] is CRX (Homo sapiens, UniProt O43186 1-299). The conditions noted are these: protein: recombinant; tags: N-terminal GST; dsDNA, one strand shown. The method in brief: as §1
Sequence of CRX (O43186 whole entry): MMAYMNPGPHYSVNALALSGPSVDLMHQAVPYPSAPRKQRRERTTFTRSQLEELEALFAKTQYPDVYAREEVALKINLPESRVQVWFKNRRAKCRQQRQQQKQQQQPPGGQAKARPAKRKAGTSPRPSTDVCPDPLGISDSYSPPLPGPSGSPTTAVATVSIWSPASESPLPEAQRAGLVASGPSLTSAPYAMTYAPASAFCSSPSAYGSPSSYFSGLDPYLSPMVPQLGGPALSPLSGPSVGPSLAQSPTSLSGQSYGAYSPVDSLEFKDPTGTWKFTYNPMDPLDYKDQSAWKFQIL
For experiment [10], the target named is ETV1 (Homo sapiens, UniProt P50549 1-477). Particulars: protein: recombinant; tags: N-terminal GST; dsDNA, one strand shown. The method in brief: as §1
Sequence of ETV1 (P50549 whole entry): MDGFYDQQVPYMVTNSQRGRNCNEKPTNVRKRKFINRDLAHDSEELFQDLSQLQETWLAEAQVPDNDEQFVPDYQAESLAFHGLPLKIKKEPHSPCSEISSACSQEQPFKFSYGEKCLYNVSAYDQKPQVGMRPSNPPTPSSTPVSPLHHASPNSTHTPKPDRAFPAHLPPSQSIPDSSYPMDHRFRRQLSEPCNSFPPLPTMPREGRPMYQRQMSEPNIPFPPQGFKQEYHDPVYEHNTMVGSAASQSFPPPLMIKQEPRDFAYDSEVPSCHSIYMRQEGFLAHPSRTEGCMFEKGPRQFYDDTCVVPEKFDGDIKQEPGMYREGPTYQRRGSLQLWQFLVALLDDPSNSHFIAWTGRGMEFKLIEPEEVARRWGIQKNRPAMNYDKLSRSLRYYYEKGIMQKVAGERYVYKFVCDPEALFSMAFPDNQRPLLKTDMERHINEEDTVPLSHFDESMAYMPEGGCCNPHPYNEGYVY
The target in experiment [11] is T6, ERF (Homo sapiens, UniProt P50548 1-548).
T6 sequence: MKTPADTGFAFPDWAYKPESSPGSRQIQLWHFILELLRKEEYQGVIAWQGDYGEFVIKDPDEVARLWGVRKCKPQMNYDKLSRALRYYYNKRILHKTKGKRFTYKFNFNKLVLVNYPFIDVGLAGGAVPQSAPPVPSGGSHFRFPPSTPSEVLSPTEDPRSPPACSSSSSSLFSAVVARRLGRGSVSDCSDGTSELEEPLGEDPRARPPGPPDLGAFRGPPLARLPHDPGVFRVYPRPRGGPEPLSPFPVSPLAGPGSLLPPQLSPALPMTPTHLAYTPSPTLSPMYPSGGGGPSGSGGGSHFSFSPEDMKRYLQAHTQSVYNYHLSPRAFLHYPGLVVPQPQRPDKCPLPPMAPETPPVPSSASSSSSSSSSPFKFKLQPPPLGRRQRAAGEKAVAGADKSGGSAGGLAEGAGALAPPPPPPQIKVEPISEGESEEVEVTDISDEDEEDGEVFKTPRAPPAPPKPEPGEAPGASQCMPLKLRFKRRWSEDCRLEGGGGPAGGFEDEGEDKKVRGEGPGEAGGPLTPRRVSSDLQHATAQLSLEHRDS
The conditions noted are these: protein: recombinant; tags: N-terminal GST; dsDNA, one strand shown. The gist of the method: as §1

For experiment [12], the target named is T7, ETV3L (Homo sapiens, UniProt Q6ZN32 1-361).
T7 sequence: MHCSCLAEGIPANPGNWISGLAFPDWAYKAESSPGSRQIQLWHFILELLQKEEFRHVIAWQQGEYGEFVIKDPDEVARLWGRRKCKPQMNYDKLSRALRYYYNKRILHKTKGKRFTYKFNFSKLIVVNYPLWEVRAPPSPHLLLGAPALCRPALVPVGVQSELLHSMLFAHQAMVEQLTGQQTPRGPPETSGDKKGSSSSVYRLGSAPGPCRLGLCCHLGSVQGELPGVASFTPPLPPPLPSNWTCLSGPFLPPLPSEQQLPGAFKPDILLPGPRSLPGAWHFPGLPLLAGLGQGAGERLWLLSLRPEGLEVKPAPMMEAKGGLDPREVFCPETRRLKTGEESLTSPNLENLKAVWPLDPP
Particulars: protein: recombinant; tags: N-terminal GST; dsDNA, one strand shown. The method in brief:
as §1

The target of experiment [13] is T8, ETS2 (Homo sapiens, UniProt P15036 1-469).
T8 sequence: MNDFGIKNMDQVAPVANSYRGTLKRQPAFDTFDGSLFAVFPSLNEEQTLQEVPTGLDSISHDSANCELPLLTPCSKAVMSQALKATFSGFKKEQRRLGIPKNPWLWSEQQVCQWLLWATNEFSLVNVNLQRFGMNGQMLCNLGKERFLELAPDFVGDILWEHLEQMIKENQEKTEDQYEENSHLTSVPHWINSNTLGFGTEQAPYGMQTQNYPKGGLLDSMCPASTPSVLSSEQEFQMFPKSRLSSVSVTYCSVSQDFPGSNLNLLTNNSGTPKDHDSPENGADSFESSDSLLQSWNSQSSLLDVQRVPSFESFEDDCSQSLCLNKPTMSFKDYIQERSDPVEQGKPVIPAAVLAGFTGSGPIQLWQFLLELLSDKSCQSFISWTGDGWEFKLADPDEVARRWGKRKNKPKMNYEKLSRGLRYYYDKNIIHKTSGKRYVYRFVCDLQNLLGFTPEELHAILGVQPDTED
The conditions noted are these: protein: recombinant; tags: N-terminal GST; dsDNA, one strand shown. The method in brief:
as §1

The target in experiment [14] is T9, SPDEF (Homo sapiens, UniProt O95238 1-335).
T9 sequence: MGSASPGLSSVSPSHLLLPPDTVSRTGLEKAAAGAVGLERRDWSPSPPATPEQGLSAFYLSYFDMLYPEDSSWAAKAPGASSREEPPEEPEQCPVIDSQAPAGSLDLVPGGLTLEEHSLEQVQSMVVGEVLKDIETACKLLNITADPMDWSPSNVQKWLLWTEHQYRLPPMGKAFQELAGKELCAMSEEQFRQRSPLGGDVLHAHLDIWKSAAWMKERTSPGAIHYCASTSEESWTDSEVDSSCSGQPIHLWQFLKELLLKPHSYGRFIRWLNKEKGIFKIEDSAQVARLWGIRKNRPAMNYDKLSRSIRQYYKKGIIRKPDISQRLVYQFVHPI
Particulars: protein: recombinant; tags: N-terminal GST; dsDNA, one strand shown. The method in brief:
as §1

Experiment [15] concerns the target T10, ETV7 (Homo sapiens, UniProt Q9Y603 1-341).
T10 sequence: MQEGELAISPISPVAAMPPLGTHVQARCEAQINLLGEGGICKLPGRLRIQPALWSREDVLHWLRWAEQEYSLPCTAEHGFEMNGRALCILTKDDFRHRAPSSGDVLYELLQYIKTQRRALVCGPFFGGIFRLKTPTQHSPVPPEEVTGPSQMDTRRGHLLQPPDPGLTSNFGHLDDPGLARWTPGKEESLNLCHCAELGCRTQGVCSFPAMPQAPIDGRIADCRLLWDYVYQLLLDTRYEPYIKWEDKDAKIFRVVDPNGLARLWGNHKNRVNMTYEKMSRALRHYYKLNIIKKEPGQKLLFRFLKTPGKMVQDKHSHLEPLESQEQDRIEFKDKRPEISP
The conditions noted are these: protein: recombinant; tags: N-terminal GST; dsDNA, one strand shown. The method in brief: as §1

The target of experiment [16] is T11, ELF5 (Homo sapiens, UniProt Q9UKW6-2 1-255).
T11 sequence: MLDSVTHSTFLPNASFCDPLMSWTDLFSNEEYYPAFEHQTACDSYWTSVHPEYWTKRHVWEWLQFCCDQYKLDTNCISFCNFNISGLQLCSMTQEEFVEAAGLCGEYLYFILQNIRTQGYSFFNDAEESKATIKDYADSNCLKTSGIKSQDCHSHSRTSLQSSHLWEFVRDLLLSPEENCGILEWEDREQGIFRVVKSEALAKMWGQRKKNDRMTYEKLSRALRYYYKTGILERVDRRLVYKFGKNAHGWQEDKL
Particulars: protein: recombinant; tags: N-terminal GST; dsDNA, one strand shown. The gist of the method: as §1

The target in experiment [17] is T12, ETV3 (Homo sapiens, UniProt P41162-2 1-143).
T12 sequence: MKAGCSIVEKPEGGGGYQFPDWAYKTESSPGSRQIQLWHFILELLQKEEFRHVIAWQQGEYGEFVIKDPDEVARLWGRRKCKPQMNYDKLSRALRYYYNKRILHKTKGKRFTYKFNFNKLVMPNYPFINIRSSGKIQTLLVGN
The conditions noted are these: protein: recombinant; tags: N-terminal GST; dsDNA, one strand shown. The gist of the method: as §1

For experiment [18], the target named is ETV6 (Homo sapiens, UniProt P41212 1-452). Particulars: protein: recombinant; tags: N-terminal GST; dsDNA, one strand shown. The gist of the method: as §1
Sequence of ETV6 (P41212 whole entry): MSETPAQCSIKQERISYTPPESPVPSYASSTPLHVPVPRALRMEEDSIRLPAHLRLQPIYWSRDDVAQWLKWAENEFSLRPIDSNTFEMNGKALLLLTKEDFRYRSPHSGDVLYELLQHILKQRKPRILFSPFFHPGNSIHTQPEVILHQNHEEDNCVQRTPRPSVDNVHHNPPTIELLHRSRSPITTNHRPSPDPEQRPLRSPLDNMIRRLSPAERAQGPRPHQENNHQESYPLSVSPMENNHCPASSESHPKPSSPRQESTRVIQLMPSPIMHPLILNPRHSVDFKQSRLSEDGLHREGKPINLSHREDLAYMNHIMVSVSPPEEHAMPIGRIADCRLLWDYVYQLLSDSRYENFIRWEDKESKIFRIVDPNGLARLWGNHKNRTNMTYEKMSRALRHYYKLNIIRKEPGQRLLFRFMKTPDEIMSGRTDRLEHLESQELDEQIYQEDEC

Sequence of HSF1 (Q00613 whole entry): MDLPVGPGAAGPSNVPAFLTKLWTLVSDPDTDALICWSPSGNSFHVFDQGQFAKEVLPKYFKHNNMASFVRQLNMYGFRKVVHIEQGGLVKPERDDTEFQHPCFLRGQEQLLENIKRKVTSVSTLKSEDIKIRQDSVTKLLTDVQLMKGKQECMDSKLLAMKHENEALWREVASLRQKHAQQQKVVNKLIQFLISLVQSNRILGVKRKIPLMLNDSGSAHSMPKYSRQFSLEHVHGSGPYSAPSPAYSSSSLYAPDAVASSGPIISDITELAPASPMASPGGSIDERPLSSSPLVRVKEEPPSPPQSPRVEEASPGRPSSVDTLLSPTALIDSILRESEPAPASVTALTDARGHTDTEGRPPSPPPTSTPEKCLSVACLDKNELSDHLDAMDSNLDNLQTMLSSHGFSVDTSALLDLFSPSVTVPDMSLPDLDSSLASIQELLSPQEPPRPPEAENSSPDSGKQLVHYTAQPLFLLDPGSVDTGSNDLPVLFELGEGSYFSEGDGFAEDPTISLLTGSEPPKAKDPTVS

Take CCGATT: the binding signal was 1.37 fold enrichment (6-mer frequency, TF over GST control) in [1]; 1.34 fold enrichment (6-mer frequency, TF over GST control) in experiment [2]; 1.94 fold enrichment (6-mer frequency, TF over GST control) in experiment [3]; 1.18 fold enrichment (6-mer frequency, TF over GST control) in experiment [4]; 1.41 fold enrichment (6-mer frequency, TF over GST control) in experiment [5]; 1.37 fold enrichment (6-mer frequency, TF over GST control) in [6]. The binding signal is 1.27 fold enrichment (6-mer frequency, TF over GST control) in experiment [7]; 1.17 fold enrichment (6-mer frequency, TF over GST control) in experiment [8]; 2.69 fold enrichment (6-mer frequency, TF over GST control) in [9]; 1.35 fold enrichment (6-mer frequency, TF over GST control) in [10]; 1.28 fold enrichment (6-mer frequency, TF over GST control) in experiment [11]; 1.43 fold enrichment (6-mer frequency, TF over GST control) in [12]. Moreover, the binding signal in experiment [13] was 1.39 fold enrichment (6-mer frequency, TF over GST control); in [14], 1.32 fold enrichment (6-mer frequency, TF over GST control); in [15], 1.31 fold enrichment (6-mer frequency, TF over GST control); in experiment [16] it was 1.39 fold enrichment (6-mer frequency, TF over GST control); in [17], 1.38 fold enrichment (6-mer frequency, TF over GST control); in experiment [18], 1.52 fold enrichment (6-mer frequency, TF over GST control).

Source of the values: publication PMC7862700, “An all-to-all approach to the identification of sequence-specific readers for epigenetic DNA modifications on cytosine”.
